Measurements as given in PMC7862700, “An all-to-all approach to the identification of sequence-specific readers for epigenetic DNA modifications on cytosine”.

Experiments:
Experiment in all cases: DAPPL (digital affinity profiling via proximity ligation, sequencing); 10 mM Tris-HCl pH 7.5, 50 mM NaCl, 1 mM DTT, 4% glycerol, room temperature, 30 min; GST-TFs on glutathione beads, 16-mer random dsDNA library, 0.1% formaldehyde crosslink after washing; high values mean tight binding
Settings in all cases: protein: recombinant; tags: N-terminal GST; dsDNA, one strand shown
[1] = biological target: T1, ELK1 (Homo sapiens, UniProt P19419 1-428)
T1 sequence: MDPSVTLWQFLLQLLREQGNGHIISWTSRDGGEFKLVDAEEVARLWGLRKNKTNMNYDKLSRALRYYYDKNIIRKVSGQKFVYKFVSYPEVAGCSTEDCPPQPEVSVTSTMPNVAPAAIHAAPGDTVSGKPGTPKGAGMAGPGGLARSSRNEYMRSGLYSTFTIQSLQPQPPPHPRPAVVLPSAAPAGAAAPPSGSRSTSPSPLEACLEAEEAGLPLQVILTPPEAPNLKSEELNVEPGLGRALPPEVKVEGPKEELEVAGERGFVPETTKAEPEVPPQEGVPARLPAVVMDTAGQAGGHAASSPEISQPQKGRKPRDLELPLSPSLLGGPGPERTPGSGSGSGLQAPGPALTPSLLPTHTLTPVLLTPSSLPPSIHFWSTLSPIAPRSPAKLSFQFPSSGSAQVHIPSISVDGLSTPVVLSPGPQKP
Outline: (§1)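 A tag-only sample was pooled with DNA-barcoded human transcription factors that had been expressed in yeast as GST fusions and captured on glutathione beads. The pools were incubated for 30 min at room temperature with 200 nmole of a random double-stranded 16-mer DNA library in Tris/NaCl/DTT/glycerol buffer, then washed, crosslinked with 0.1% formaldehyde, proximity-ligated (BsaI/T4 ligase, 1 h, 37 °C), PCR-amplified and sequenced on an Illumina NextSeq500. Binding signal is each hexamer's read frequency for a factor divided by its frequency for the tag-only sample.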

[2] = biological target: ELF1 (Homo sapiens, UniProt P32519 1-619)
Sequence of ELF1 (P32519 whole entry): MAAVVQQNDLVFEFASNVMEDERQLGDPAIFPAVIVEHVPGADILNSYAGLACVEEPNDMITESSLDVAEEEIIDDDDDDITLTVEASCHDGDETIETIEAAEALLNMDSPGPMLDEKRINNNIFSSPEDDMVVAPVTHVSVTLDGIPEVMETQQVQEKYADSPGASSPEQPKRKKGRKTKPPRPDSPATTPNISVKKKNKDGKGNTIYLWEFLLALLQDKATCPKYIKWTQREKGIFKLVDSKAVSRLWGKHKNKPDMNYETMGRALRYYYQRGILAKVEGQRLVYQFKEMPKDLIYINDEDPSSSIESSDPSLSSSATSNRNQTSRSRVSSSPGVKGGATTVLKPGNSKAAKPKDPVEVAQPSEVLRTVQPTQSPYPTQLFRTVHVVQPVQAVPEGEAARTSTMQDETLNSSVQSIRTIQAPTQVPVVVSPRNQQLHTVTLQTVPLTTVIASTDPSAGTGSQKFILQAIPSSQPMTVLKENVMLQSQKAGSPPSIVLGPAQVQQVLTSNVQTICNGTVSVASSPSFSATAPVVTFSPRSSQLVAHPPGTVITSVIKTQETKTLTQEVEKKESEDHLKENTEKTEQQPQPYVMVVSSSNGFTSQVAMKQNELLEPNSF
Outline: as §1

[3] = biological target: T2, EHF (Homo sapiens, UniProt Q9NZC4 1-300)
T2 sequence: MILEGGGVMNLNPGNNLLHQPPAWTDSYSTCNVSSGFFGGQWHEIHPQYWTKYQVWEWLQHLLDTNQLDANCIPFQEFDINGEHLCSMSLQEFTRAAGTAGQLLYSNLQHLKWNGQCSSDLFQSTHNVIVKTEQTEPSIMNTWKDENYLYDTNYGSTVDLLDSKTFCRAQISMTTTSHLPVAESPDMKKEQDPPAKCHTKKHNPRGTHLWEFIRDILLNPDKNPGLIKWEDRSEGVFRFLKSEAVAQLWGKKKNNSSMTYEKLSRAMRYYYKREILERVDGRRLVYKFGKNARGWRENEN
Outline: as §1

[4] = biological target: T3, FEV (Homo sapiens, UniProt Q99581 1-238)
T3 sequence: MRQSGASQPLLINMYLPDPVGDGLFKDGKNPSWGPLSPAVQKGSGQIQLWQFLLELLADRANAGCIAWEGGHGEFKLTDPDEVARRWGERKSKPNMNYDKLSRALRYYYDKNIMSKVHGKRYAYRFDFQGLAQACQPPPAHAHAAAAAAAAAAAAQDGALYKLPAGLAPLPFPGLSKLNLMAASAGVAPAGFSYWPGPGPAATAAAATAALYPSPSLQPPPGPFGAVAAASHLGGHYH
Outline: as §1

[5] = biological target: ETV5 (Homo sapiens, UniProt P41161 1-510)
Sequence of ETV5 (P41161 whole entry): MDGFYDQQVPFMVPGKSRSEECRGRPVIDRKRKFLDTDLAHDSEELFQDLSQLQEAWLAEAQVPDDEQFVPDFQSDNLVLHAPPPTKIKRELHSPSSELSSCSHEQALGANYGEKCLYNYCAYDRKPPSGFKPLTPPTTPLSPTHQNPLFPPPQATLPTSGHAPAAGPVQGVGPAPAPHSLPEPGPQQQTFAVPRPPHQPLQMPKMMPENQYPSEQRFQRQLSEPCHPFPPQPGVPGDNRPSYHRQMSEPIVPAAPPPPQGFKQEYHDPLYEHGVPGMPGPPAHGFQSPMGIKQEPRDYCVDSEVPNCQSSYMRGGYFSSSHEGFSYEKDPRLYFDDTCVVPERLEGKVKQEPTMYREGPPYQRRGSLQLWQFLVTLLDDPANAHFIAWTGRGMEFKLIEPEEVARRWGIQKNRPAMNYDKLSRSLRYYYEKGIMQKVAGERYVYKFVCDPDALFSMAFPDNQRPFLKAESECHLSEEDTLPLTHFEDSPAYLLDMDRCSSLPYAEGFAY
Outline: as §1

[6] = biological target: T4, ELK4 (Homo sapiens, UniProt P28324-2 1-405)
T4 sequence: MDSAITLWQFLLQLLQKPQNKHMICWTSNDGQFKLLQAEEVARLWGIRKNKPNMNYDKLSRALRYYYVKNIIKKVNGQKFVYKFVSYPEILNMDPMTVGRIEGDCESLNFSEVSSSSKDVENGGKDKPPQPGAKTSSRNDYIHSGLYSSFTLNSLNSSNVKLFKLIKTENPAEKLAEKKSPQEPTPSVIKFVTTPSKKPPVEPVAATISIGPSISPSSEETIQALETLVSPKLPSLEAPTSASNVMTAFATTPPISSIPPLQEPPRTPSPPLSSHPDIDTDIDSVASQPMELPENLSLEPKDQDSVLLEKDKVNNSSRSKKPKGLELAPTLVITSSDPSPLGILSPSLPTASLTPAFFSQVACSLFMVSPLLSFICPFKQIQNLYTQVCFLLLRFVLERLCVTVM
Outline: as §1

[7] = biological target: T5, ETV2 (Homo sapiens, UniProt O00321 1-342)
T5 sequence: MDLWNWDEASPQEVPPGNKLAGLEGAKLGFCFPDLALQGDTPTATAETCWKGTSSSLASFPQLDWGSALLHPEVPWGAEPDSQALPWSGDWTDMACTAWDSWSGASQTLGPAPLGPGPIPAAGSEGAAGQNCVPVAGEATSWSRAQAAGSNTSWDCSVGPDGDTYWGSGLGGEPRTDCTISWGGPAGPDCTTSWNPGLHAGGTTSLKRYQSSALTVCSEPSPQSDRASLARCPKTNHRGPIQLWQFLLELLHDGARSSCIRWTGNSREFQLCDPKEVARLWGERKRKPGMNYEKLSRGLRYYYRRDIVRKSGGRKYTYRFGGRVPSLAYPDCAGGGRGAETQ
Outline: as §1

[8] = biological target: T6, ERF (Homo sapiens, UniProt P50548 1-548)
T6 sequence: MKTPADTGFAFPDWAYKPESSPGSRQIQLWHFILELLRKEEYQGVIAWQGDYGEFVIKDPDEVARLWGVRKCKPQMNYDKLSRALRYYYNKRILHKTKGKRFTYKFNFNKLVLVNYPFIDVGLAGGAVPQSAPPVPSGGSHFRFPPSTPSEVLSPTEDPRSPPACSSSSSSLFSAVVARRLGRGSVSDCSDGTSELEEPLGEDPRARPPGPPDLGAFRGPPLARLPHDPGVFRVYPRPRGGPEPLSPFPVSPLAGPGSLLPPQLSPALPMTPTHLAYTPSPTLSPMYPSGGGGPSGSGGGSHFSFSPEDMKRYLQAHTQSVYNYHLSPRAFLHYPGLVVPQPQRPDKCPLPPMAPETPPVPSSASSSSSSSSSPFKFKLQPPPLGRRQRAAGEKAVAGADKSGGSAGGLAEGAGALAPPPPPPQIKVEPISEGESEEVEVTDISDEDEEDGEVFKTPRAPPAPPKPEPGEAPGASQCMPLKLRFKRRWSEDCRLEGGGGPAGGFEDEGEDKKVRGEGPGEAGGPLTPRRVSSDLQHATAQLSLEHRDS
Outline: as §1

[9] = biological target: T7, ETV7 (Homo sapiens, UniProt Q9Y603 1-341)
T7 sequence: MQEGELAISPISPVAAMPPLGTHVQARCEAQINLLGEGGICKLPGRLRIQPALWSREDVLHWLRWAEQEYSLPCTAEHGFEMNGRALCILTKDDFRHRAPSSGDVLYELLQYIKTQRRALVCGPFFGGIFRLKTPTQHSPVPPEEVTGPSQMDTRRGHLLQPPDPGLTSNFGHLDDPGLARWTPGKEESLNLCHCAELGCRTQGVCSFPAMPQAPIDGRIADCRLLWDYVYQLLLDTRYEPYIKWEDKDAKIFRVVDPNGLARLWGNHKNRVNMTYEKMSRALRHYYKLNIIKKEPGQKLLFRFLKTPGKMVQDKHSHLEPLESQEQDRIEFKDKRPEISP
Outline: as §1

[10] = biological target: T8, ETV3 (Homo sapiens, UniProt P41162-2 1-143)
T8 sequence: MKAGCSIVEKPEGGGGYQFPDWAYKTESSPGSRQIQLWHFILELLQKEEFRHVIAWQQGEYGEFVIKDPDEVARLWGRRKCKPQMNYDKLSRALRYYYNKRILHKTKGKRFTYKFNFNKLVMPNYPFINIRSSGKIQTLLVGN
Outline: as §1

[11] = biological target: T9, GABPA (Homo sapiens, UniProt Q06546 1-454)
T9 sequence: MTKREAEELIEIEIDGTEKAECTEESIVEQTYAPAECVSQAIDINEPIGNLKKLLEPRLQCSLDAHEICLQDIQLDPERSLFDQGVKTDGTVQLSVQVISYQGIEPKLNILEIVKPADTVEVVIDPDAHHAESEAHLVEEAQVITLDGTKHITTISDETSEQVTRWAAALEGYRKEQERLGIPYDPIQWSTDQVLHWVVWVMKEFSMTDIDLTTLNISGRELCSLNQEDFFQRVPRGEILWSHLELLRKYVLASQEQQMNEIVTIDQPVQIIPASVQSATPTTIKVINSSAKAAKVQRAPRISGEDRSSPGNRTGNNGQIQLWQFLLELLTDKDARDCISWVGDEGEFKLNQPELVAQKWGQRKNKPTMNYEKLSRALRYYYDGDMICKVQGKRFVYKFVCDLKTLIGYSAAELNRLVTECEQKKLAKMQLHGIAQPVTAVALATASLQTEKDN
Outline: as §1

[12] = biological target: SPIB (Homo sapiens, UniProt Q01892 1-262)
Sequence of SPIB (Q01892 whole entry): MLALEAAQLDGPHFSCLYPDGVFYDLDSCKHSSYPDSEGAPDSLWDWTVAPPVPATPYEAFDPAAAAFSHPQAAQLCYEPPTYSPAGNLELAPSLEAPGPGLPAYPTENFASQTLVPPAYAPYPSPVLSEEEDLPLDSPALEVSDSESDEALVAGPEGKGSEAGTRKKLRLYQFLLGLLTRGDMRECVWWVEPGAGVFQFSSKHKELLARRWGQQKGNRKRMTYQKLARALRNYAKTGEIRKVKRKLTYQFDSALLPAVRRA
Outline: as §1

[13] = biological target: ELF4 (Homo sapiens, UniProt Q99607 1-663)
Sequence of ELF4 (Q99607 whole entry): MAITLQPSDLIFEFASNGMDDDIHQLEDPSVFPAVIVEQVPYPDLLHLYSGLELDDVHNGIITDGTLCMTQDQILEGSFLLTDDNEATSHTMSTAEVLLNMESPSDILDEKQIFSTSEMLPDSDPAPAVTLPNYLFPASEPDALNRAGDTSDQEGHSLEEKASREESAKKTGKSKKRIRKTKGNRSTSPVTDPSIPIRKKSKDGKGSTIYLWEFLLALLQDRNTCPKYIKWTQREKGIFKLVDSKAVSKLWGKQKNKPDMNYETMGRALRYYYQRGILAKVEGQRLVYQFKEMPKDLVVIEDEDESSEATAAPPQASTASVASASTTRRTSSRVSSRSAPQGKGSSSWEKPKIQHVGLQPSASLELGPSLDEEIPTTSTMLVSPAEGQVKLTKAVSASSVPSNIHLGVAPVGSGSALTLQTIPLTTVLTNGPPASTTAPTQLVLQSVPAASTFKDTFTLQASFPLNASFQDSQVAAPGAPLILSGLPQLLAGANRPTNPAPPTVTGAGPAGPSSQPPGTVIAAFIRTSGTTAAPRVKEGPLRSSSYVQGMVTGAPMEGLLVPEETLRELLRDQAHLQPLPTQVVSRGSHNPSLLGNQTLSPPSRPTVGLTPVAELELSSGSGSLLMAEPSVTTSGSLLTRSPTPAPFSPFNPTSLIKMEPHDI
Outline: as §1

[14] = biological target: T10, ELF3 (Homo sapiens, UniProt P78545 1-371)
T10 sequence: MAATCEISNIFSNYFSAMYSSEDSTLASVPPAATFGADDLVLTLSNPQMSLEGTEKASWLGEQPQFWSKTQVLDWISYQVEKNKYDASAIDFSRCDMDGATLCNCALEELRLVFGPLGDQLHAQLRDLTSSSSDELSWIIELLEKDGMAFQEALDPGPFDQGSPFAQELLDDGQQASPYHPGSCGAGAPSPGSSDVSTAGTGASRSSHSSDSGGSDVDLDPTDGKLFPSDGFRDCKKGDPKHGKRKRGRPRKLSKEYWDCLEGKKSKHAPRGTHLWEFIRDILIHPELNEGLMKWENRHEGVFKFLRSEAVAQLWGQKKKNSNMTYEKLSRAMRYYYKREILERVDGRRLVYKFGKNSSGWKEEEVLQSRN
Outline: as §1

[15] = biological target: ETV1 (Homo sapiens, UniProt P50549 1-477)
Sequence of ETV1 (P50549 whole entry): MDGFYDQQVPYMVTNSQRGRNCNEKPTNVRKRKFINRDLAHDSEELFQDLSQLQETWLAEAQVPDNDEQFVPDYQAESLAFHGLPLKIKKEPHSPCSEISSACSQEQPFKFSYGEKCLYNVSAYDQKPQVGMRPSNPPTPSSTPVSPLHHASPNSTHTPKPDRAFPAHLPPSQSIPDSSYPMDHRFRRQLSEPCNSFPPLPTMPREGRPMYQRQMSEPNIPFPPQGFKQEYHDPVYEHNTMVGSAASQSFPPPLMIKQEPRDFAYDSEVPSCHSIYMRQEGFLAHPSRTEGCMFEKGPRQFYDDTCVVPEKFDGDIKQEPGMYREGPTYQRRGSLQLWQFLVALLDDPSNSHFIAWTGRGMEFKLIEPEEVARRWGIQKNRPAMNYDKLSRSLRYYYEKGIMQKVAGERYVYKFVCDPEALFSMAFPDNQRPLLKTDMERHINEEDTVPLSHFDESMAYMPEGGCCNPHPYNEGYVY
Outline: as §1

[16] = biological target: T11, SPDEF (Homo sapiens, UniProt O95238 1-335)
T11 sequence: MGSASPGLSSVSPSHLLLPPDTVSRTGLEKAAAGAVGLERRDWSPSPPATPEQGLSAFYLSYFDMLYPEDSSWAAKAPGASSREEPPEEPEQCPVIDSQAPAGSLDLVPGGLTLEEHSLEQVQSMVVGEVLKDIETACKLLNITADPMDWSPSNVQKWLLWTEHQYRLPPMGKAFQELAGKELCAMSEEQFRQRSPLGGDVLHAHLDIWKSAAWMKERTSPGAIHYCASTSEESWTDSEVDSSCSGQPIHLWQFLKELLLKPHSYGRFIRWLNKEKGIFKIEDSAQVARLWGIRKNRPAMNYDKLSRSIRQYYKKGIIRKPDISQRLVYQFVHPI
Outline: as §1

[17] = biological target: ETV6 (Homo sapiens, UniProt P41212 1-452)
Sequence of ETV6 (P41212 whole entry): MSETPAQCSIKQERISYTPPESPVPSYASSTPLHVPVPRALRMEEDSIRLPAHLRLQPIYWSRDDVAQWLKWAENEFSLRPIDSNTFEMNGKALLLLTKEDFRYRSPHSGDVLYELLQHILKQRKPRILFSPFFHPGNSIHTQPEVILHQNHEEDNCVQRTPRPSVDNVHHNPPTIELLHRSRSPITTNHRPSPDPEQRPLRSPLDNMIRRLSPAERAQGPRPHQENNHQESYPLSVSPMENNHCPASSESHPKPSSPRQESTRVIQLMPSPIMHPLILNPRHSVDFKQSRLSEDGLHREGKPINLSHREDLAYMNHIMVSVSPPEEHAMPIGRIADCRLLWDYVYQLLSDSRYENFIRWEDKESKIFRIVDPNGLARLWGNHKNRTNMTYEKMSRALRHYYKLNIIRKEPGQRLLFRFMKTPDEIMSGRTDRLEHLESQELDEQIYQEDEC
Outline: as §1

Sequence	binding signal [1]	binding signal [2]	binding signal [3]	binding signal [4]	binding signal [5]	binding signal [6]	binding signal [7]	binding signal [8]	binding signal [9]	binding signal [10]	binding signal [11]	binding signal [12]	binding signal [13]	binding signal [14]	binding signal [15]	binding signal [16]	binding signal [17]
GCTAAC	1.1 fold enrichment (6-mer frequency, TF over GST control)	1.04 fold enrichment (6-mer frequency, TF over GST control)	1.03 fold enrichment (6-mer frequency, TF over GST control)	1.03 fold enrichment (6-mer frequency, TF over GST control)	1.06 fold enrichment (6-mer frequency, TF over GST control)	1.05 fold enrichment (6-mer frequency, TF over GST control)	1.07 fold enrichment (6-mer frequency, TF over GST control)	1.03 fold enrichment (6-mer frequency, TF over GST control)	1.09 fold enrichment (6-mer frequency, TF over GST control)	1 fold enrichment (6-mer frequency, TF over GST control)	–	–	–	–	–	–	–
ACGCGG	–	1.03 fold enrichment (6-mer frequency, TF over GST control)	1.04 fold enrichment (6-mer frequency, TF over GST control)	–	1.02 fold enrichment (6-mer frequency, TF over GST control)	1.03 fold enrichment (6-mer frequency, TF over GST control)	1.18 fold enrichment (6-mer frequency, TF over GST control)	–	–	1.02 fold enrichment (6-mer frequency, TF over GST control)	1.01 fold enrichment (6-mer frequency, TF over GST control)	1.04 fold enrichment (6-mer frequency, TF over GST control)	1 fold enrichment (6-mer frequency, TF over GST control)	1.07 fold enrichment (6-mer frequency, TF over GST control)	1.02 fold enrichment (6-mer frequency, TF over GST control)	1.08 fold enrichment (6-mer frequency, TF over GST control)	1.07 fold enrichment (6-mer frequency, TF over GST control)
